Measured values: PubChem BioAssay (NCATS)
Results filed as inconclusive are left out. Calls of active or inactive are those of the source. Calls come from the whole dose curve; as a rule, active = well fitted inhibition curve with a large enough effect; inconclusive = small, poorly fitted or top-dose-only effect; inactive = flat fitted curve, though single readings scatter.

tested on: CRL-7250; experiment: qHTS assay to identify novel small-molecules to repurpose for Merkel cell carcinoma treatment (AID 1296009); conditions: MCC and control cell lines, CellTiter-Glo viability, 72 h; series mostly up to 92 µM; activity change, negative = cytotoxicity: at the top concentration; note: nearly all actives have a fitted effect of over 60% in size
In short: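 Dose-response viability screen; 72 hr exposure at 37 degree celsius; CellTiter-Glo added, 10 min room temperature, luminescence read; RLUs scaled between no-cell and DMSO wells.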

| Compound | outcome |
| --- | --- |
| CC1(C)CCC(C)(C)c2cc3c(cc21)Sc1ccccc1N=C3c1ccc(C(=O)O)cc1 | inactive |
| CC(=O)OCC1OC(O[C@H]2CC[C@@]3(C)C(CC[C@]4(C)C3CC=C3[C@@H]5CC(C)(C)CC[C@]5(C(=O)O)CC[C@]34C)[C@]2(C)CO)C(O)C(O)C1OC1OC(C)C(O)C(OC2OCC(O)C(O)C2O)C1O (stereo not given in full) | inactive [at 9.27 µM] |
| N#CC(c1ccnc(OCc2ccc(CN3CCOCC3)cc2)n1)c1nc2ccccc2s1 (stereo not given) | inactive |
| CC(=O)O[C@@H]1CC2C(C)(C)C(=O)C=C[C@]2(C)C2CC[C@@]3(C)[C@H](c4ccoc4)OC(=O)[C@H]4O[C@]43[C@@]21C (stereo not given in full) | inactive [at 17.4 µM] |
| O=C(Nc1ccccc1C(=O)NC1CCCCNC1=O)c1cc2ccccc2s1 (stereo not given) | inactive |
| Cc1nc2ccc(CN(C)c3ccc(C(=O)NC(CCC(=O)O)C(=O)O)s3)cc2c(=O)[nH]1 (stereo not given) | inactive |
| CCCN1CCC=C(c2cc(-c3ccc(C)cc3)no2)C1 | inactive |
| NS(=O)(=O)c1ccc(NC(=O)Nc2ccc(F)cc2)cc1 | inactive |
| CC(C)(O)C1CCC2(C)C3C(O)C4C(C13)C42CO (stereo not given) | inactive |
| CC(C)/C=C1/NC(=O)C(C(C)C)n2c1nc1c(O)cccc1c2=O (stereo not given) | inactive |
| NC[C@@H]1O[C@@H](O[C@@H]2[C@@H](O[C@@H]3O[C@H](CO)[C@@H](O)[C@H]3O)[C@H](O)[C@@H](N)C[C@H]2N)[C@@H](N)[C@H](O)[C@H]1O | inactive [at 9.27 µM] |
| C[C@H]1[C@H](C)CC[C@]2(C(=O)O)CC[C@]3(C(=O)O)C(=CCC4[C@@]5(C)CC[C@H](O[C@@H]6O[C@@H](C)[C@H](O)[C@@H](O)[C@H]6O)C(C)(C)C5CC[C@]43C)[C@H]12 (stereo not given in full) | inactive [at 17.4 µM] |
| Clc1ccc2c(c1)C1=NCCN1c1c(-c3noc(C4CC4)n3)ncn1-2 | inactive |
| C=C(C(=O)O)[C@@H]1CC[C@@]2(C)CC[C@H](O)[C@@]2(C(C)=O)C1 | inactive |
| C[C@@H]1O[C@@H](O[C@H]2[C@H](O)[C@@H](O)[C@H](OC(=O)[C@]34CCC(C)(C)C[C@H]3C3=CCC5[C@@]6(C)CC[C@H](O[C@@H]7O[C@H](C(=O)O)[C@@H](O)[C@H](O)[C@H]7O)C(C)(C)C6CC[C@@]5(C)[C@]3(C)CC4)O[C@@H]2CO)[C@H](O)[C@H](O)[C@H]1O (stereo not given in full) | inactive [at 9.27 µM] |
| N[C@@]1(C(=O)O)CC[C@H]2[C@H](C(=O)O)[C@H]21 | inactive |
| COc1c2c(c(C)c3c1C(=O)OC3)O[C@@]1(C)C[C@@H](O)[C@]34O[C@](OC)(CC[C@]3(C)[C@H]1C2)OC4(C)C | inactive [at 17.4 µM] |
| CC1CCC2(C(=O)OC3OC(COC4OC(CO)C(O)C(O)C4O)C(O)C(O)C3O)CCC3(C)C(=CCC4C5(C)CCC(O)C(C)(C(=O)O)C5CCC43C)C2C1(C)O (stereo not given) | inactive [at 9.27 µM] |
| H-DPPDPDRFYGMM-NH2 | inactive [at 17.4 µM] |
| COc1cccc(-n2nc(C(=O)O)cc2-c2ccc(C3CCCCC3)c(Cl)c2)c1 | inactive |
| CC(C)S(=O)(=O)NC[C@H](C)c1ccc(NC(=O)c2cc(F)cc(F)c2)cc1 | inactive |
| CC(C)(C)NCCCNC(=O)c1cccc(Br)c1 | inactive |
| C=CC1(C)C=C2C(O)CC3C(C)(C(=O)O)CCCC3(C)C2CC1 (stereo not given) | inactive |
| C/C=C(\C)C(=O)OC1C2(O)CC3=C4CC(=O)OC(c5ccoc5)C4(C)CCC3C(C)(C2=O)C(C(OC(C)=O)C(=O)OC)C1(C)C (stereo not given) | inactive [at 17.4 µM] |
| CC1=CCC2C(C)(CO)CCCC2(CO)C1CO (stereo not given) | inactive |
| NC(=O)c1cccc(-c2cc(O)cc(OC(=O)NC3CCCCC3)c2)c1 | inactive [at 17.4 µM] |
| CC/C=C\CCO[C@@H]1O[C@H](CO[C@@H]2OC[C@H](O)[C@H](O)[C@H]2O)[C@@H](O)[C@H](O)[C@H]1O | inactive |
| C[C@@H]1CC[C@]2(C(=O)O[C@@H]3O[C@H](CO)[C@@H](O)[C@H](O)[C@H]3O)CC[C@]3(C)C(=CCC4[C@@]5(C)C[C@@H](O)[C@H](O)[C@](C)(C(=O)O)C5CC[C@]43C)[C@@H]2[C@]1(C)O (stereo not given in full) | inactive [at 17.4 µM] |
| Cc1nc(C(=O)N2CCC[C@H]2Cc2nnc(-c3ccccc3)o2)c(-c2ccccc2F)s1 | inactive |
| CC(=O)O[C@@H](C[C@@H]1C=C(C)C(=O)O1)[C@H](C)[C@H]1CCC2[C@@]3(C)CC[C@H](O[C@@H]4O[C@H](CO)[C@@H](O)[C@H](O)[C@H]4O[C@@H]4O[C@@H](C)[C@H](O)[C@@H](O)[C@H]4O)C(C)(C)C3CC[C@@]2(C)[C@@]12COC(=O)C2 (stereo not given in full) | inactive [at 9.27 µM] |
